High-throughput results as filed in PubChem BioAssay.
This is a sample that favours compounds with a hit; in the whole collection about 0.85% have one here.
GAA glycogen mod – alters human alpha-glucosidase cleavage of glycogen | P10253 | 0.38% of 300,000 active | AID 2100 | Potency, µM (series often up to 76.4 µM), for inactives: at the highest dose activity change, negative = inhibition, actives largely listed as inhibitors | recombinant GAA, glycogen substrate, Amplex Red glucose oxidase fluorescence;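 further: potency means the concentration at half of the fitted maximal effect; 0% = full enzyme reaction and -100% = no-enzyme basal signal; the screen sought inhibitors and activators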
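qHTS, 1536-well; enzyme 4 nM final; cpd up to 77 uM; substrate bovine liver glycogen 30 ug; 50 mM citrate/phosphate pH 5.0, 0.01% Tween-20; 37 C, 40 min; Amplex Red detection 45 min RT; Hill fit → AC50.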
Coupling enz – coupling enzyme interference in Giardia aldolase counter-screen. coupling enzyme system counterscreen, AmpLite Red fluorescence. activity change, negative = inhibition, % at 58.2 µM, hits read low. 0.67% of 290,000 active. AID 2472; in the data active means activity change below about -30%
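Activity here indicates interference with the coupling reaction, not aldolase inhibition. Compounds at 57.5 uM final met coupling enzymes for 10 min at RT; substrate and AmpLite Red detection followed, with a 525/598 nm fluorescence read after 20 min.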
B2AR arrestin – recruits beta-arrestin to the human beta2-adrenergic receptor | P07550 | beta-arrestin recruitment to beta2AR, cell-based reporter | Potency, µM (doses to about 46.1 µM), inactives show top-dose activation, usual class: activators | 0.02% of 330,000 active | AID 492947;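 further: potency means the concentration at half of the fitted maximal effect; 0% = DMSO controls and full agonism = EC100 isoproterenol or metaproterenol; nearly all actives have a fitted effect of over 65% in size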
Target sequence (P07550 whole entry, looked up): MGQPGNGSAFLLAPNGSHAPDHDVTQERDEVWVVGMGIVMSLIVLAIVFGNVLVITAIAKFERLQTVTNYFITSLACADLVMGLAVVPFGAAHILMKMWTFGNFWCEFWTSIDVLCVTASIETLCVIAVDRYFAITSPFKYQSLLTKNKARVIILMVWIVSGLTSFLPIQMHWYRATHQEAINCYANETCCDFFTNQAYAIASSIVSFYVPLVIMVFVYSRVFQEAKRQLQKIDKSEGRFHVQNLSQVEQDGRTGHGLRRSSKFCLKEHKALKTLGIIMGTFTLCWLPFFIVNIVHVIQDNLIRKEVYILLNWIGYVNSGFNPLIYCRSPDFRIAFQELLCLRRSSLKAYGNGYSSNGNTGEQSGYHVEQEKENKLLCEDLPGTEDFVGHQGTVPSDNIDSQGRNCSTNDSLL
aGlu spleen mod – inhibits or activates alpha-glucosidase in human spleen homogenate; P10253; Potency, µM (top dose mostly 79.9 µM), without a hit: at the highest dose activity change, negative = inhibition, most hits filed as inhibitors; 0.006% of 240,000 active; human spleen homogenate, 4-MU-alpha-glucoside fluorescence;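 further: potency means the concentration at half of the fitted maximal effect; 0% = enzyme with vehicle and -100% = no enzyme basal signal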
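Human spleen homogenate (1 ug) incubated with compounds and 1 mM 4-methylumbelliferyl-alpha-D-glucopyranoside in pH 5.0 citrate/phosphate buffer, 37 C, 40 min. Stopped at pH 10; 4-MU fluorescence (Ex 365/Em 440 nm); AC50 by Hill fit.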
GAA inhib – blocks human lysosomal alpha-glucosidase. P10253. purified human GAA, 4-MU-alpha-glucoside fluorescence. Potency, µM (highest dose often 76.9 µM), without a hit: at the highest dose activity change, negative = inhibition, actives largely listed as inhibitors. 0.005% of 200,000 active;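 further: potency means the concentration at half of the fitted maximal effect; plate controls were uninhibited enzyme wells for no effect and no-enzyme background for full effect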
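Compounds are titrated up to 77 uM against 4 nM human enzyme. Substrate 4-methylumbelliferyl-alpha-D-pyranoside (400 uM) reacts 20 min at room temperature in pH 5.0 buffer; liberated 4-methylumbelliferone is read at 440 nm.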
* marks the source's active call; other numbers are inactive results; [ ] = another dose, or the depositor's remark. Unless noted, the call rests on the fitted dose curve; in most records, active means well fitted curve in the direction sought with a large enough effect; inconclusive means small, poorly fitted or top-dose-only effect, or another doubt; inactive means no such curve, though single readings can be large; an effect the other way counts as inactive or inconclusive. Unless noted, on the % scale 0 is the no-effect control and ±100 the full control effect.

What do the screens show for `O=C1NN(c2cccc(Br)c2)C(=O)/C1=C\c1ccc(O)cc1`?
GAA glycogen mod: 1%; Coupling enz: 1; B2AR arrestin: 0%

What do the screens show for `COc1ccc(CNc2n[nH]c(NCc3ccc(OC)c(OC)c3)n2)cc1OC`?
GAA glycogen mod: 22µM*; Coupling enz: -1; B2AR arrestin: 0%; aGlu spleen mod: 3%; GAA inhib: 2%

How did Cc1nnc(N/N=C/c2cc([N+](=O)[O-])c(N3CCC(C)CC3)cc2N2CCC(C)CC2)n1N do in these assays?
GAA glycogen mod: 31µM*; Coupling enz: -45*; B2AR arrestin: 0%; aGlu spleen mod: -7%; GAA inhib: inconclusive

What do the screens show for `CN1CCc2cc3c(c4c2[C@H]1[C@H](O)c1ccccc1-4)OCO3`?
GAA glycogen mod: 6%; Coupling enz: -32*; B2AR arrestin: 0%; aGlu spleen mod: 8%; GAA inhib: -1%

Results for Brc1ccc2nc(-c3cccs3)c(NCC3CCCO3)n2c1 (configuration not stated) ?
GAA glycogen mod: 6.3µM*; Coupling enz: 0; B2AR arrestin: 0%; aGlu spleen mod: 2%; GAA inhib: 4%

How did CCCc1cc(=O)[nH]c(Nc2ccc(O)cc2C)n1 do in these assays?
GAA glycogen mod: 10µM*

How did O=c1[nH]ccc2c(S(=O)(=O)N3CCCNCC3)cccc12 do in these assays?
Coupling enz: 0; aGlu spleen mod: -1%

Results for CCOc1ccc(N2C(=O)CC(N3CCc4ccccc43)C2=O)cc1 (configuration not stated) ?
GAA glycogen mod: 14µM*; Coupling enz: 2; B2AR arrestin: 0%; aGlu spleen mod: 0%; GAA inhib: -3%

How did CCN1CCN(C2=C(NS(=O)(=O)c3ccc(NC(C)=O)cc3)C(=O)c3ccccc3C2=O)CC1 do in these assays?
GAA glycogen mod: 3%[76.3 µM]; B2AR arrestin: 0%

Results for Cc1onc(-c2ccccc2Cl)c1C(=O)N1CCC(C)CC1 ?
GAA glycogen mod: 3%; Coupling enz: 1; B2AR arrestin: 0%

How did O=C1NN(C(=O)Nc2ccc(Br)cc2)C(c2ccccc2)C1c1ccccc1 (configuration not stated) do in these assays?
Coupling enz: 1; aGlu spleen mod: 4%

What do the screens show for `Cc1ccc(C)c(NC(=S)c2ccccn2)c1`?
GAA glycogen mod: -10%; Coupling enz: -1; B2AR arrestin: 11µM*; aGlu spleen mod: -2%; GAA inhib: -10%

What do the screens show for `COC(=O)c1ccc(-c2nc3cc(Cl)c(N)cc3s2)cc1`?
GAA glycogen mod: 8%; Coupling enz: -32*; B2AR arrestin: 0%; aGlu spleen mod: -13%; GAA inhib: 3%

Results for COc1cccc(OCCSc2nc(N)cc(N)n2)c1 ?
GAA glycogen mod: 3%; Coupling enz: 1; B2AR arrestin: 0%; aGlu spleen mod: 4%; GAA inhib: -11%

Results for CCCC[C@H](NC(=O)[C@H](CC(C)C)NC(=O)CNC(=O)[C@@H](NC(=O)[C@H](Cc1ccccc1)NC(=O)[C@H](CO)NC(=O)[C@@H](N)CC(=O)O)C(C)C)C(N)=O ?
Coupling enz: 0; aGlu spleen mod: 8%

How did Cc1cc(C)c(OCC(=O)OCC(=O)N2CCCc3ccccc32)c(C)c1 do in these assays?
B2AR arrestin: 0%

What do the screens show for `Cc1nc2ccc(Br)cn2c1C(=O)N/N=C\c1ccc(C(C)C)cc1`?
GAA glycogen mod: -6%[76.3 µM]; Coupling enz: 0; B2AR arrestin: 0%

What do the screens show for `COc1cccc(NS(=O)(=O)c2ccc3[nH]cc(C(=O)N4CCCC4)c(=O)c3c2)c1`?
GAA glycogen mod: 28µM*

Results for COc1ccc(C(=O)Oc2ccc[nH]c2=O)cc1 ?
GAA glycogen mod: -3%; Coupling enz: -5; B2AR arrestin: 0%; aGlu spleen mod: 0%

What do the screens show for `CCCCCCc1ccc(C(=O)CCN(C)C)cc1`?
Coupling enz: 6; aGlu spleen mod: 9%

Results for CCOC(=O)c1c(C)oc2c1c1c(c3ccccc32)OCN(Cc2cccnc2)C1 ?
GAA glycogen mod: inconclusive; Coupling enz: -57*; B2AR arrestin: 0%; aGlu spleen mod: -21%; GAA inhib: -10%

How did CC1=CC(=O)C2=C(C)CC[C@H]3[C@H](C)C(=O)O[C@@H]3C12 (some centres not stated) do in these assays?
Coupling enz: 3; aGlu spleen mod: -5%

How did COc1ccc(-c2cc(Nc3ccccc3NC(=O)C(F)(F)F)n(CCC#N)n2)cc1 do in these assays?
GAA glycogen mod: 35µM*; Coupling enz: 0; B2AR arrestin: 0%; aGlu spleen mod: -3%; GAA inhib: -1%

What do the screens show for `CO[C@H]1COC(=O)[C@H](C)NC(=O)[C@@H](C)COC(=O)C/C=C\[C@@H]1C`?
Coupling enz: 0; aGlu spleen mod: 11%[17.4 µM]

How did O=C1OCC(CO)(CO)N=C1NNc1cc(Cl)ccc1Cl do in these assays?
GAA glycogen mod: 8.9µM*; Coupling enz: 0; B2AR arrestin: -1%; aGlu spleen mod: -5%; GAA inhib: -10%

Results for CCCn1c(C)nc2c(N3CCC(N4CCN(C)CC4)CC3)nc(C)nc21 ?
Coupling enz: -2; aGlu spleen mod: 8%

Results for CSCC[C@H](NC(=O)[C@@H]1CCCN1C(=O)CNC(=O)[C@H](CCCCN)NC(=O)[C@H](Cc1cnc[nH]1)NC(=O)[C@H](CO)NC(=O)[C@H](CC(C)C)NC(=O)[C@H](CCCN=C(N)N)NC(=O)[C@@H]1CCCN1C(=O)[C@H](CCCN=C(N)N)NC(=O)[C@@H]1CCC(=O)N1)C(=O)N1CCC[C@H]1C(=O)N[C@@H](Cc1ccccc1)C(=O)O ?
Coupling enz: -4; aGlu spleen mod: -2%

Results for CCCCn1c(NC(=O)c2ccccc2)c(C#N)c2nc3ccccc3nc21 ?
GAA glycogen mod: 2%; Coupling enz: -53*; B2AR arrestin: 0%; aGlu spleen mod: -12%; GAA inhib: -1%

How did CCOc1ccc(Cl)cc1/C=N/NC(N)=O do in these assays?
GAA glycogen mod: 9%; Coupling enz: -39*; B2AR arrestin: 1%; aGlu spleen mod: 1%; GAA inhib: 7%

Results for O=c1c(O)cc(C2Oc3cc(O)cc(O)c3CC2O)cc2c(C3Oc4cc(O)cc(O)c4CC3O)cc(O)c(O)c12 (configuration not stated) ?
Coupling enz: -75*; aGlu spleen mod: 4%
